Assay results from PubChem BioAssay AID651785 (The Scripps Research Institute Molecular Screening Center, 2012).
The campaign covered roughly 2,400 compounds. About 950 (40%) were called active. Rule as the data show it: active = inhibition above about 49%; inactive = the rest. These entries were drawn from the full list.

Biological target: Trace amine-associated receptor 1 (Homo sapiens) (UniProt Q96RJ0)
Assay: TAAR1 receptor blockers, repeat testing – cell-based, fluorescence, confirmation (AID 651785);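 also: CHO-Ga16 host cells challenged with agonist PEA near its EC80; 0% = agonist at EC80 plus vehicle and 100% = vehicle with no agonist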
Details: TAAR1-expressing cells, fluorescence antagonist read-out; at 3 µM; hits give high values

Trace amine-associated receptor 1 (Homo sapiens), sequence (Q96RJ0 whole entry, looked up): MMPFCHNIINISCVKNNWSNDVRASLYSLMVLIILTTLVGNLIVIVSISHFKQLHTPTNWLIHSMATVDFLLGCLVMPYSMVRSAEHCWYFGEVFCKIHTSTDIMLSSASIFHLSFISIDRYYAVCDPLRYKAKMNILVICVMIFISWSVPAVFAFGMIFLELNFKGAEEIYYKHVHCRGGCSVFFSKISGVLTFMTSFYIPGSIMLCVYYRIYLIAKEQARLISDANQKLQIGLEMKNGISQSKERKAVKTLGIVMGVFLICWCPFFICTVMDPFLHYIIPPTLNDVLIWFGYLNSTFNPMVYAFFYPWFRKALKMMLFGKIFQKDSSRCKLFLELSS

Row | SMILES | inhibition
1 | O=C(NCCN1CCOCC1)c1ccccc1N1C(=O)[C@@H]2Cc3c([nH]c4ccccc34)C(c3cccc(Cl)c3)N2C1=O (stereo partly drawn) | 39.5% (inactive)
2 | O=C(N/N=C/c1ccc(Cl)c(Cl)c1)c1ccc2nc[nH]c2c1 | 52.9% (active)
3 | NNC(=O)CNC(c1ccccc1)c1cc(Cl)ccc1NC(=O)c1ccccc1 (stereo not drawn) | 34.3% (inactive)
4 | COC(=O)C1=C(C)N(Cc2ccc(F)cc2)C(=S)NC1c1cccc(Cl)c1 (stereo not drawn) | 36.5% (inactive)
5 | Cc1cc(C(C)(C)C)oc1C(=O)N(CC(=O)NC1CCCC1)Cc1ccc(Cl)cc1 | 43.7% (inactive)
6 | CCOC(=O)C1=C(NC(=S)NC(=O)c2ccccc2)c2ccccc2CC1(C)C | 42.7% (inactive)
7 | Cc1ccc(SCc2c(C(=O)N/N=C/c3cccnc3)nnn2-c2nonc2N)cc1 | 59.3% (active)
8 | CCOC(=O)C1C(c2ccc(OC)c(OC)c2)c2c([nH][nH]c2=O)CC1(C)O (stereo not drawn) | 38.7% (inactive)
9 | CSCCC(NC(=O)COc1ccccc1)C(=O)OCC(=O)c1cc2ccccc2o1 (stereo not drawn) | 33.3% (inactive)
10 | O=C(N/N=C/c1ccc(OC(=O)c2ccccc2Cl)cc1)c1ccc(O)cc1 | 57% (active)
11 | COc1ccc(CCNC2=C(Cl)C(=O)N(Cc3ccccc3)C2=O)cc1OC | 50.8% (active)
12 | Cc1cccc(NC(=O)c2nc[nH]c2C(=O)NCC(=O)OCc2ccccc2)c1 | 46% (inactive)
13 | COc1ccc(-c2cc(C(=O)N(C)Cc3ccccc3)c3ccccc3n2)cc1 | 44.3% (inactive)
14 | C[C@H](O)[C@@H]1C(=O)N2CCc3c([nH]c4c(-c5ccc6c(c5)OCO6)cccc34)[C@@H]2C[C@@H]1N(C)C(=O)c1ccco1 | 37.4% (inactive)
15 | CC(=O)c1ccccc1OCc1ccc(C(=O)c2ccccc2)cc1 | 56.3% (active)
16 | C=CCC[C@H](Cc1ccc(F)cc1)C(=O)OC[C@H](C)NC(=O)[C@H](CC=C)CC(=O)N(CCO)Cc1ccccc1 | 54% (active)
17 | CCN1CCc2c(C#N)c(NCc3ccccc3)nc(NCCO)c2C1 | 0.04% (inactive)
18 | CC(C)Oc1cc(F)ccc1-c1cc(C(=O)Nc2ccc(F)cc2)[nH]n1 | 46.1% (inactive)
19 | CSCCC(NC(=O)COc1ccccc1)C(=O)OCCOc1ccc(Br)cc1 (stereo not drawn) | 17.8% (inactive)
20 | Oc1ccccc1N1CCN(c2ncnc3sc(-c4ccccc4)cc23)CC1 | 47.6% (inactive)
21 | COc1ccc(/C=C/C(=O)Nc2ccc(C34CC5CC(CC(O)(C5)C3)C4)cc2)cc1OC | 57.9% (active)

Row | SMILES | inhibition
22 | CCCCNc1c(-c2cccc(Sc3ccc(OC)cc3)c2)nc2ccccn12 | 61.9% (active)
23 | C=CCc1cc(S(=O)(=O)c2ccc(O)c(CC=C)c2)ccc1O | 26.4% (inactive)
24 | CSc1nc(-c2ccccc2)nc(C(Cl)Cl)n1 | 36.6% (inactive)
25 | CC/C(=N/Nc1ccccc1)c1cnnc(SC)n1 | 1.16% (inactive)
26 | COc1ccc(C(=O)Nc2cccc(NC(=O)c3ccc(OC)cc3OC)n2)c(OC)c1 | 45.9% (inactive)
27 | Cc1ccc(-n2c(C)cc(/C=N\NC(=O)CC(=O)NC(C)C)c2C)cc1 | 97.9% (active)
28 | O=c1[nH]c(CSc2ncc(-c3ccc(F)cc3)n2Cc2ccco2)nc2ccccc12 | 54% (active)
29 | O=C(Nc1ccccc1-c1nnn(CC(=O)N2CCN(c3ccccc3)CC2)n1)c1cccs1 | 52.1% (active)
30 | CC(C)(C)OC(=O)NCCCCCNC(=O)c1nc[nH]c1C(=O)NCc1ccccc1 | 37.2% (inactive)
31 | O=C(COC(=O)c1c2c(nc3ccccc13)CCCC2)c1ccc(Br)s1 | 41% (inactive)
32 | CCOc1cc(/C=N/NC(=O)c2cc(-c3ccccc3)nc3ccccc23)ccc1O | 44.9% (inactive)
33 | Cc1onc(-c2c(F)cccc2Cl)c1C(=O)Nc1cccc(S(=O)(=O)N2CCCCC2)c1 | 46% (inactive)
34 | N#Cc1cccc(NC(=O)COC(=O)c2ccccc2C(=O)c2ccc(Cl)c([N+](=O)[O-])c2)c1 | 52.5% (active)
35 | C[C@@H]1CN([C@@H](C)CO)S(=O)(=O)c2ccc(C#Cc3cccc(F)c3)cc2O[C@H]1CN(C)S(=O)(=O)c1cn(C)cn1 | 53% (active)
36 | COc1cc(/C=C2/C(=O)ON=C2C)ccc1OCc1ccccc1F | 61.3% (active)
37 | COC(=O)c1sccc1NC(=O)c1cc(OC)c(OC)c(OC)c1 | 37.3% (inactive)
38 | O=C(NCc1ccc2c(c1)OCO2)c1c(-c2ccsc2)sc2ccccc12 | 26.4% (inactive)
39 | Cc1cccc(C)c1NC(=O)CNC(=O)C1CCCC1 | 2.87% (inactive)
40 | Cc1nn(-c2ccccc2)c(C)c1NC(=O)COC(=O)c1cc(Cl)ccc1O | 56.2% (active)
41 | O=C(COC(=O)c1ccccc1SCC(=O)N1CCCC1)Nc1ccccc1OC(F)F | 52.2% (active)
42 | Cc1cc(Br)ccc1NC(=O)c1cnc(N2CCN(c3ccccn3)CC2)c2ccccc12 | 55.2% (active)

Row | SMILES | inhibition
43 | CC(=O)Nc1ccc(NC(=O)COC(=O)C2CCC(C(C)(C)C)CC2)cc1 (stereo not drawn) | 52.9% (active)
44 | COC(=O)Cc1nnn2c1[C@H](C)[C@H](c1ccccc1Br)OCC2 | 65.9% (active)
45 | COc1cc(OC)cc(C(=O)OCC(=O)Nc2sccc2C(N)=O)c1 | 48.2% (inactive)
46 | Cn1c(C(=O)NCCc2ccsc2)cc2c(=O)n(C)c3ccccc3c21 | 38.8% (inactive)
47 | O=S(=O)(c1cccs1)N1CCCc2nc(-c3ccc(Br)cc3)ccc21 | 36.2% (inactive)
48 | COc1ccc(NC(=O)C2CCCN(S(=O)(=O)c3cccc4cccnc34)C2)cc1OC (stereo not drawn) | 45.3% (inactive)
49 | O=C(NCCN1C(=O)S/C(=C\c2cccnc2)C1=O)c1ccc(S(=O)(=O)N2CCCC2)cc1 | 29.7% (inactive)
50 | CC(=O)n1cc([C@H]2C=C(C(=O)N3CCOCC3)O[C@@H](OCc3ccc(CO)cc3)C2)c2ccccc21 | 40.4% (inactive)
51 | OC(c1ccccc1)(c1ccccc1)C1CCN(CCCOc2ccc(-c3ccsc3)cc2)CC1 | 43.2% (inactive)
52 | O=C(CCc1ccccc1)Nc1cccc(-c2nnc(-c3ccco3)o2)c1 | 49.1% (active)
53 | CCc1ccc2c(c1)NC(=O)C2(C)Cc1ccc(OC(F)(F)F)cc1 (stereo not drawn) | 44.5% (inactive)
54 | Cn1c2ccccc2c(=O)c2c(=O)n(Cc3ccco3)c(COc3ccccc3)nc21 | 51% (active)
55 | CSC(=S)N/N=C/c1c[nH]c2ccccc12 | 65.5% (active)
56 | COc1ccc(C(=O)Nc2ccccc2C(=O)N/N=C/c2ccc(O)c(OC)c2)cc1 | 45.9% (inactive)
57 | COc1cc2ccccc2cc1C(=O)Nc1ccc(NC(=O)c2cccs2)cc1 | 45.9% (inactive)
58 | CCC(=O)Oc1cccc(C(=O)Nc2ccc(-c3nnc(-c4ccco4)o3)cc2)c1 | 46.1% (inactive)
59 | O=C(NCC1CCCO1)c1cc2c([nH]c3ccccc32)c(-c2ccc(F)cc2)n1 (stereo not drawn) | 46% (inactive)
60 | CCOc1ccc(NC(=O)N2CC=C(n3c(=O)[nH]c4ccccc43)CC2)cc1 | 39.5% (inactive)
61 | COC(=O)[C@@]1(Sc2ccc(C)cc2)CC(=O)N(c2cccc(SC)c2)[C@@H]1c1ccccc1 | 47.3% (inactive)
62 | COc1ccc(Cl)cc1NC(=O)CCS(=O)(=O)c1cc2c(cc1C)NC(=O)CO2 | 36% (inactive)
63 | COc1cc(SC#N)ccc1N=Cc1c(C)[nH]n(-c2ccc(C)cc2)c1=O | 67.6% (active)

Row | SMILES | inhibition
64 | Nc1nonc1-n1nnc(C(=O)N/N=C/c2c[nH]c3ccccc23)c1-c1ccccc1 | 33.6% (inactive)
65 | COc1ccc2[nH]c(=O)c(CN(Cc3cccnc3)S(=O)(=O)c3ccccc3F)cc2c1 | 55% (active)
66 | COc1ccc(NC(=O)c2cc(-c3ccc(C)o3)nc3ccccc23)cc1 | 41.2% (inactive)
67 | CSc1ncnc2c1ncn2CC(=O)C1CCC2C3CCC4=CC(=O)CCC4(C)C3CCC12C (stereo not drawn) | 61.9% (active)
68 | CN(c1ccccc1)S(=O)(=O)c1cc(C(=O)Nc2nc3ccccc3[nH]2)ccc1Cl | 50.8% (active)
69 | COc1ccc(-c2cc(C(=O)Nc3ccccc3O)c3ccccc3n2)cc1 | 59% (active)
70 | O=C(NCCN1CCOCC1)c1ccc(/C=C2\Sc3ccccc3N(Cc3ccc(F)cc3)C2=O)cc1 | 52.2% (active)
71 | CCN=C1SC(CC(=O)Nc2ccc(C)cc2)C(=O)N1CC (stereo not drawn) | 59.2% (active)
72 | Cc1ccc(C)c(N2CCN(C(=O)CCCCCn3c(=S)[nH]c4ccc(N5CCOCC5)cc4c3=O)CC2)c1 | 54.2% (active)
73 | CNC(=O)c1ccsc1NC(=O)c1ccc(S(=O)(=O)N2CCc3ccccc32)cc1 | 43.2% (inactive)
74 | O=C(Oc1ccc(-c2nnco2)cc1)c1ccc(F)c(S(=O)(=O)N2CCOCC2)c1 | 61.4% (active)
75 | O=C(OCC(=O)N(CCc1ccccc1)Cc1ccccc1)c1ccccc1[N+](=O)[O-] | 47.4% (inactive)
76 | CCNS(=O)(=O)c1ccc(CCC(=O)N2CCN(c3cc(Cl)ccc3C)CC2)cc1 | 50.4% (active)
77 | O=C(COC(=O)CCCSc1nc2ccccc2[nH]1)Nc1ccc(Oc2ccccc2)cc1 | 50.7% (active)
78 | C=CCn1c(SCc2cccc(F)c2)nc2cc(C(=O)N3CCC(C(N)=O)CC3)ccc2c1=O | 43.9% (inactive)
79 | Cc1nc(N2CCN(c3ccccn3)CC2)c2c(C)c(C(=O)Nc3ccc(F)cc3)sc2n1 | 53% (active)
80 | COc1ccc(-c2cc(C(=O)N(C)Cc3ccc(OC)c(OC)c3OC)c3ccccc3n2)cc1OC | 56.9% (active)
81 | O=C(CN1CCCSc2ccccc21)N1CCN(S(=O)(=O)c2cccc(F)c2)CC1 | 34.9% (inactive)
82 | Cc1ccc2cccc(OCCCOc3ccccc3CO)c2n1 | 26.4% (inactive)
83 | COc1ccc(C(=O)Oc2ccc(-c3nnco3)cc2)cc1S(=O)(=O)N1CCOCC1 | 47.2% (inactive)
